Experimental data from PubChem BioAssay (NCI).
This is part of a sample that, as a whole, favours compounds with a hit. Of some 79,000 tested, about 15% had one in any assay. The source made the active and inactive calls. Rule as the data show it: active = growth inhibition above about 70%; inactive = the rest.

Legend:
[1] = NCI Yeast Anticancer Drug Screen. Data for the rad52 strain (AID 147);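 also: 0% = growth of vehicle-treated control cultures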; settings: S. cerevisiae rad52 mutant growth inhibition, stronger effect = higher value
In short: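 Inhibition of yeast growth, referenced to vehicle controls, was the measured output for a strain with defective DNA damage repair.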

[2] = NCI Yeast Anticancer Drug Screen. Data for the wt1 strain (AID 149);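 also: 0% = growth of vehicle-treated wt1 cultures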; settings: S. cerevisiae wt1 strain (SPY 50644) growth inhibition, stronger effect = higher value
In short: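 Using yeast strain wt1, compound-induced growth inhibition was determined against vehicle-treated cultures.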

[3] = NCI Yeast Anticancer Drug Screen. Data for the rad50EPP+ strain (AID 151);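 also: 0% = growth of vehicle-treated control cultures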; settings: S. cerevisiae rad50 mutant strain, stronger effect = higher value
In short: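 Genetically defined yeast (rad50EPP+, DNA damage repair alteration) is grown with compound, and inhibition of growth is expressed relative to vehicle-treated controls.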

[4] = NCI Yeast Anticancer Drug Screen. Data for the mgt1 strain (AID 153); settings: S. cerevisiae mgt1 mutant growth inhibition, stronger effect = higher value
In short: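 In the mgt1 strain, test compounds were added and growth inhibition was determined relative to vehicle-treated controls.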

[5] = NCI Yeast Anticancer Drug Screen. Data for the rad50 strain (AID 155);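 also: 0% = growth of vehicle-only cultures of the same strain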; settings: S. cerevisiae rad50 strain growth inhibition, stronger effect = higher value
In short: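 Relative growth inhibition (compound vs vehicle) was measured in yeast with a defined repair-gene alteration.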

[6] = NCI Yeast Anticancer Drug Screen. Data for the mec2-1 strain (AID 157); settings: S. cerevisiae mec2-1 strain, stronger effect = higher value
In short: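 Each compound was tested on mec2-1 yeast, a strain altered in DNA damage repair or cell cycle control. Growth inhibition is reported relative to vehicle.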

[7] = NCI Yeast Anticancer Drug Screen. Data for the rad14 strain (AID 159);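 also: 0% = growth of vehicle-treated control cultures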; settings: S. cerevisiae rad14 strain growth inhibition, stronger effect = higher value
In short: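 Screen for anticancer potential: a yeast strain altered in DNA damage repair is grown with compound, and reduced growth is quantified against vehicle controls.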

[8] = NCI Yeast Anticancer Drug Screen. Data for the sgs1 mgt1 strain (AID 161);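 also: 0% = growth of cultures given vehicle only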; settings: S. cerevisiae sgs1 mgt1 strain, stronger effect = higher value
In short: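 Read-out: growth inhibition vs vehicle controls. Cells: mutant yeast strain deficient in DNA damage repair.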

[9] = NCI Yeast Anticancer Drug Screen. Data for the CLN2oe strain (AID 163);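 also: 0% = growth of vehicle-only control cultures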; settings: S. cerevisiae CLN2oe strain, stronger effect = higher value
In short: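 First, the altered yeast strain was treated with each compound; second, its growth was measured; finally, inhibition was derived by comparison with vehicle controls.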

[10] = NCI Yeast Anticancer Drug Screen. Data for the cln2 rad14 strain (AID 165);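 also: 0% = growth equal to vehicle treated cultures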; settings: S. cerevisiae cln2 rad14 strain, stronger effect = higher value
In short: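 Test compounds were added to cln2 rad14 yeast cultures; inhibition of growth was then determined by comparison with vehicle treatment.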

[11] = NCI Yeast Anticancer Drug Screen. Data for the bub3 strain (AID 167); settings: S. cerevisiae bub3 mutant strain, stronger effect = higher value
In short: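 Screening used yeast with an engineered genetic alteration affecting cell cycle control. Compound-exposed cultures were compared with vehicle cultures, and reduced growth was taken as inhibition.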

[12] = NCI Yeast Anticancer Drug Screen. Data for the wt2 strain (AID 169);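 also: 0% = growth of vehicle-treated yeast cultures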; settings: S. cerevisiae wt2 strain growth inhibition, stronger effect = higher value
In short: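 The panel's yeast strains carry defined changes in DNA repair or cell cycle genes. Each strain is grown with compound, and growth loss is scored relative to vehicle.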

[13] = NCI Yeast Anticancer Drug Screen. Data for the sgs1 strain (AID 173);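 also: 0% = growth of vehicle-only control cultures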; settings: S. cerevisiae sgs1 mutant, stronger effect = higher value
In short: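 Vehicle-treated cultures served as reference for growth inhibition of a yeast strain altered in DNA damage repair or cell cycle control after compound exposure.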

[14] = NCI Yeast Anticancer Drug Screen. Data for the mlh1 rad18 strain (AID 175); settings: S. cerevisiae mlh1 rad18 strain growth inhibition, stronger effect = higher value
In short: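 Inhibition values reflect reduced growth of mutant yeast versus vehicle-treated controls following compound exposure; the mutations affect DNA damage repair.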

[15] = NCI Yeast Anticancer Drug Screen. Data for the rad18 strain (AID 177); settings: S. cerevisiae rad18 mutant growth inhibition, stronger effect = higher value
In short: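 Steps: expose repair-mutant yeast to compound; measure growth; express as inhibition relative to vehicle control.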

[16] = NCI Yeast Anticancer Drug Screen. Data for the mlh1 strain (AID 171);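 also: 0% = growth of vehicle-treated control cultures of the same strain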; settings: S. cerevisiae mlh1 strain growth inhibition, stronger effect = higher value
In short: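 Inhibition values reflect reduced yeast growth in the presence of compound, referenced to vehicle controls, using a strain chosen for its alteration in DNA repair or cell cycle control.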

[17] = at 5.0 µM (retest, dose inferred, filed as 0.5)
[18] = at 50.0 µM (retest, dose inferred, filed as 5.0)

Measured: growth inhibition

Cc1cc[n+](C2=C(Nc3cccc(C(F)(F)F)c3)C(=O)c3ccccc3C2=O)cc1
active: [5]; [18] 80% | [5]; at 50.0 µM 86.8%
inactive: [1]; at 1.2 µM 5% | [1]; at 3.7 µM 5% | [1]; at 11.0 µM 7% | [1]; at 33.0 µM 21% | [1]; at 100.0 µM 55% | [2]; at 1.2 µM 0% | [2]; at 3.7 µM 2% | [2]; at 11.0 µM 4% | [2]; at 33.0 µM 7% | [2]; at 100.0 µM 12% | [3]; at 1.2 µM 7% | [3]; at 3.7 µM 9% | [3]; at 11.0 µM 12% | [3]; at 33.0 µM 29% | [3]; at 100.0 µM 30% | [4]; at 1.2 µM -1% | [4]; at 3.7 µM 0% | [4]; at 11.0 µM 1% | [4]; at 33.0 µM 10% | [4]; at 100.0 µM 12% | [5]; at 1.2 µM 2% | [5]; at 3.7 µM 3% | [5]; [17] 10% | [5]; at 11.0 µM 8% | [5]; at 33.0 µM 34% | [5]; at 100.0 µM 59% | [6]; at 1.2 µM 1% | [6]; at 3.7 µM 4% | [6]; [17] 8% | [6]; at 11.0 µM -17% | [6]; at 33.0 µM -14% | [6]; [18] 36% | [6]; at 50.0 µM 68.2% | [6]; at 100.0 µM 10% | [7]; at 1.2 µM 0% | [7]; at 3.7 µM -8% | [7]; at 11.0 µM -5% | [7]; at 33.0 µM 0% | [7]; at 100.0 µM 14% | [8]; [17] 6% | [8]; [18] 39% | [8]; at 50.0 µM 62% | [9]; at 1.2 µM 3% | [9]; at 3.7 µM 4% | [9]; at 11.0 µM 6% | [9]; at 33.0 µM -3% | [9]; at 100.0 µM -4% | [10]; [17] 6% | [10]; [18] -4% | [10]; at 50.0 µM 46.4% | [11]; at 1.2 µM 4% | [11]; at 3.7 µM 5% | [11]; [17] 1% | [11]; at 11.0 µM 9% | [11]; at 33.0 µM 13% | [11]; [18] 49% | [11]; at 50.0 µM 46.8% | [11]; at 100.0 µM 44% | [12]; at 1.2 µM 1% | [12]; at 3.7 µM 1% | [12]; at 11.0 µM 3% | [12]; at 33.0 µM 8% | [12]; at 100.0 µM 12% | [13]; at 1.2 µM 0% | [13]; at 3.7 µM -1% | [13]; at 11.0 µM 0% | [13]; at 33.0 µM 3% | [13]; at 100.0 µM 16% | [14]; [17] 3% | [14]; [18] 3% | [14]; at 50.0 µM 61.9% | [15]; at 1.2 µM 2% | [15]; at 3.7 µM -1% | [15]; at 11.0 µM 3% | [15]; at 33.0 µM 2% | [15]; at 100.0 µM 5%

O=C1c2ccc3ccccc3c2CCC1N1CCCCC1 (stereo unspecified)
active: [1]; at 33.0 µM 81% | [1]; at 100.0 µM 98% | [2]; at 100.0 µM 97% | [3]; at 11.0 µM 77% | [3]; at 33.0 µM 85% | [3]; at 100.0 µM 98% | [4]; at 33.0 µM 76% | [4]; at 100.0 µM 98% | [5]; at 33.0 µM 73% | [5]; [18] 97% | [5]; at 50.0 µM 98.9% | [5]; at 100.0 µM 98% | [6]; [18] 99% | [6]; at 50.0 µM 98.8% | [6]; at 100.0 µM 95% | [7]; at 33.0 µM 97% | [7]; at 100.0 µM 98% | [8]; [18] 98% | [8]; at 50.0 µM 99.2% | [9]; at 100.0 µM 98% | [10]; [18] 97% | [10]; at 50.0 µM 78.3% | [11]; at 33.0 µM 76% | [11]; [18] 99% | [11]; at 50.0 µM 99.3% | [11]; at 100.0 µM 97% | [12]; at 33.0 µM 79% | [12]; at 100.0 µM 97% | [16]; at 33.0 µM 81% | [16]; at 100.0 µM 98% | [13]; at 33.0 µM 92% | [13]; at 100.0 µM 98% | [14]; [18] 99% | [14]; at 50.0 µM 97% | [15]; at 100.0 µM 97%
inactive: [1]; at 1.2 µM 4% | [1]; at 3.7 µM 16% | [1]; at 11.0 µM 41% | [2]; at 1.2 µM 3% | [2]; at 3.7 µM 11% | [2]; at 11.0 µM 9% | [2]; at 33.0 µM 27% | [3]; at 1.2 µM 32% | [3]; at 3.7 µM 53% | [4]; at 1.2 µM 3% | [4]; at 3.7 µM 10% | [4]; at 11.0 µM 21% | [5]; at 1.2 µM 2% | [5]; at 3.7 µM 8% | [5]; [17] 9% | [5]; at 11.0 µM 16% | [6]; at 1.2 µM 0% | [6]; at 3.7 µM 11% | [6]; [17] 10% | [6]; at 11.0 µM 17% | [6]; at 33.0 µM 62% | [7]; at 1.2 µM 14% | [7]; at 3.7 µM 33% | [7]; at 11.0 µM 50% | [8]; [17] 19% | [9]; at 1.2 µM 5% | [9]; at 3.7 µM 5% | [9]; at 11.0 µM 22% | [9]; at 33.0 µM 61% | [10]; [17] 7% | [11]; at 1.2 µM -7% | [11]; at 3.7 µM -6% | [11]; [17] 10% | [11]; at 11.0 µM 8% | [12]; at 1.2 µM 5% | [12]; at 3.7 µM 14% | [12]; at 11.0 µM 33% | [16]; at 1.2 µM -1% | [16]; at 3.7 µM 7% | [16]; at 11.0 µM 22% | [13]; at 1.2 µM 4% | [13]; at 3.7 µM 12% | [13]; at 11.0 µM 41% | [14]; [17] 31% | [15]; at 1.2 µM 6% | [15]; at 3.7 µM 13% | [15]; at 11.0 µM 26% | [15]; at 33.0 µM 65%

Cc1c([N+](=O)[O-])oc2ccc3ccccc3c12
active: [1]; at 11.0 µM 86% | [1]; at 33.0 µM 94% | [1]; at 100.0 µM 92% | [3]; at 11.0 µM 79% | [3]; at 33.0 µM 91% | [3]; at 100.0 µM 88% | [5]; [17] 70% | [5]; at 33.0 µM 88% | [5]; [18] 90% | [5]; at 50.0 µM 87% | [5]; at 100.0 µM 92%
inactive: [1]; at 1.2 µM 23% | [1]; at 3.7 µM 50% | [2]; at 1.2 µM 2% | [2]; at 3.7 µM 2% | [2]; at 11.0 µM 4% | [2]; at 33.0 µM 11% | [2]; at 100.0 µM 21% | [3]; at 1.2 µM 26% | [3]; at 3.7 µM 50% | [4]; at 1.2 µM -8% | [4]; at 3.7 µM -1% | [4]; at 11.0 µM 3% | [4]; at 33.0 µM 8% | [4]; at 100.0 µM 22% | [5]; at 1.2 µM 26% | [5]; at 3.7 µM 48% | [5]; at 11.0 µM 69% | [6]; at 1.2 µM 6% | [6]; at 3.7 µM 6%
